The source of these data is PubChem BioAssay (NCI).

This is part of a sample that, as a whole, favours compounds with a hit. Of some 83,000 tested, about 20% had one in any assay.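 Cells were grown in 96-well plates and exposed to the test compound at a single concentration for 48 hours; results are reported as percent growth, with values below 10 considered active.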 A number with no mark means an inactive call. Activity calls are given as the source filed them.

Some test systems named below: NCI-H23 lung; NCI-H226 lung; NCI-H322M lung; HOP-62 NSCLC; NCI-H460 lung; HOP-92 NSCLC; NCI-H522 lung; A549/ATCC NSCLC; 786-0 renal; DU-145 prostate; K-562 leukemia; MALME-3M melanoma; MDA-MB-231 breast; RXF 393 renal; SF-268 CNS; SF-295 CNS; SF-539 CNS; UACC-257 melanoma; M14 melanoma; COLO 205 colon.
Experiment in all cases: NCI-60 one-dose screen, 48 h (100 = growth as untreated, 0 = no growth, -100 = all killed)
What all share (settings): 10 µM unless noted

On to `C=CCn1c(SCC(=O)Nc2ccc(C(=O)/C=C/c3ccc(OC)cc3)cc2)nnc1-c1ccccc1`, for which the growth is 94.2% with NCI-H23 lung; 90.3% in the test with NCI-H226 lung; 89% in the test with NCI-H322M lung; 91.6% in the test with HOP-62 NSCLC; 103% in the test with NCI-H460 lung; 86% in the test on HOP-92 NSCLC. The growth was 80.7% in the test on NCI-H522 lung; 83% with A549/ATCC NSCLC; 73.3% in the test with 786-0 renal; 93.8% in the test with DU-145 prostate; 91.5% in the test with K-562 leukemia; 88.2% in the test on MALME-3M melanoma. Moreover, the growth in the test on MDA-MB-231 breast is 76.2%; in the test with RXF 393 renal, 115%; in the test with SF-268 CNS, 80.9%; with SF-295 CNS, 90.4%; in the test with SF-539 CNS it was 98.2%; in the test with UACC-257 melanoma it was 104%. In the test with M14 melanoma, the growth is 81.5%.

Turning to `COC(=O)C1=C(C)NC(C)=C(C(=O)OCC(C)C)C1c1ccccc1[N+](=O)[O-]` (stereo not drawn), the growth in the test with NCI-H23 lung was 58.4%; in the test on NCI-H226 lung, 93.1%; in the test with NCI-H322M lung, 65.4%; in the test with HOP-62 NSCLC, 79.1%; with NCI-H460 lung it was 49.5%; in the test with HOP-92 NSCLC it was 47.3%. The growth in the test with NCI-H522 lung is 25.4%; in the test on 786-0 renal it was 59%; in the test on COLO 205 colon, 91.1%; in the test on DU-145 prostate, 50.6%; in the test on K-562 leukemia, 18.2%; in the test on MALME-3M melanoma it was 86.1%. The growth with MDA-MB-231 breast was 55%; with RXF 393 renal, 70.2%; in the test on SF-268 CNS, 66.6%; in the test on SF-295 CNS, 56.9%; with SF-539 CNS, 65.6%; in the test with UACC-257 melanoma it was 81.6%. The growth in the test on M14 melanoma is 51.1%.

Regarding `COC(=O)c1c2c(c(C)[n+]([O-])c1C)C(=O)C=CC2=O`, the growth in the test on NCI-H23 lung is -68.3% (active); in the test with NCI-H226 lung it was -91.9% (active); in the test on NCI-H322M lung, 2.39% (active); with HOP-62 NSCLC, -65.4% (active); with NCI-H460 lung, 2.35% (active); with HOP-92 NSCLC, 45.8%. For the same compound, the growth was -70.1% (active) in the test on NCI-H522 lung; -29.9% (active) with 786-0 renal; -78.5% (active) in the test on COLO 205 colon; -78.6% (active) in the test on DU-145 prostate; 10.5% in the test on K-562 leukemia; -87.8% (active) in the test on MALME-3M melanoma. Moreover, the growth is 0.888% (active) in the test with MDA-MB-231 breast; -76.2% (active) with RXF 393 renal; -0.514% (active) with SF-268 CNS; 19% with SF-295 CNS; -98.2% (active) with SF-539 CNS; -80.8% (active) in the test on UACC-257 melanoma. Besides, the growth with M14 melanoma is -82.8% (active).

For `COc1cc(C#Cc2ccc(=O)oc2C#Cc2ccccc2)cc(OC)c1OC`, the growth in the test with NCI-H23 lung was 64.8%; in the test on NCI-H226 lung it was 76.6%; in the test with NCI-H322M lung, 103%; in the test on HOP-62 NSCLC, 102%; with NCI-H460 lung, 84.7%; in the test with HOP-92 NSCLC it was 112%. In addition, the growth with NCI-H522 lung is 18.2%; with A549/ATCC NSCLC, 95.7%; with 786-0 renal it was 83%; in the test on DU-145 prostate, 65.7%; with K-562 leukemia, 4.76% (active); in the test on MALME-3M melanoma, 75.9%. In addition, the growth with MDA-MB-231 breast was 89%; with RXF 393 renal, 78.7%; in the test with SF-268 CNS, 43.5%; in the test with SF-295 CNS, 96.9%; with SF-539 CNS, 110%; with UACC-257 melanoma, 108%. Also, the growth in the test on M14 melanoma was 72.6%.

`CCCCCSB(SCCCCC)c1ccccc1`: the growth in the test on NCI-H23 lung was 99.9%; in the test on NCI-H226 lung, 102%; in the test on NCI-H322M lung it was 103%; in the test with HOP-62 NSCLC, 90%; in the test on NCI-H460 lung, 112%; in the test on HOP-92 NSCLC, 105%. For the same compound, the growth in the test on NCI-H522 lung is 88.3%; in the test with 786-0 renal, 103%; in the test on COLO 205 colon, 106%; in the test on DU-145 prostate it was 108%; with K-562 leukemia it was 112%; in the test with MALME-3M melanoma, 101%. For the same compound, the growth was 105% in the test on MDA-MB-231 breast; 109% in the test with RXF 393 renal; 98.2% in the test on SF-268 CNS; 105% in the test with SF-295 CNS; 106% in the test on SF-539 CNS; 94.4% in the test with UACC-257 melanoma. The growth in the test on M14 melanoma was 102%.

As for `Cn1cc(/C=C2/C(=O)Nc3ccccc32)c2ccccc21`, the growth was 73.4% with NCI-H23 lung; 70.6% in the test with NCI-H226 lung; 91.5% in the test on NCI-H322M lung; 76.8% in the test with HOP-62 NSCLC; 92.4% in the test on NCI-H460 lung; 87.4% in the test on HOP-92 NSCLC. For the same compound, the growth was 77.8% in the test with NCI-H522 lung; 98.4% in the test on 786-0 renal; 91.7% with COLO 205 colon; 99.1% in the test with DU-145 prostate; 96.7% in the test with K-562 leukemia; 94.5% in the test with MALME-3M melanoma. Moreover, the growth was 109% with MDA-MB-231 breast; 96.7% in the test with RXF 393 renal; 84.5% in the test on SF-268 CNS; 108% with SF-295 CNS; 80% with SF-539 CNS; 95.9% with UACC-257 melanoma. Besides, the growth in the test with M14 melanoma was 92.3%.

With `CCNC(=O)Oc1ccc(/C(=C(/C)Cc2ccc(OC)cc2)c2ccc(OCCN3CCCC3)cc2)cc1`, the growth with NCI-H23 lung was 86.6%; in the test with NCI-H226 lung, 90.1%; in the test on NCI-H322M lung it was 89%; with HOP-62 NSCLC, 93%; in the test with NCI-H460 lung, 55.9%; with HOP-92 NSCLC, 61.8%. Besides, the growth in the test on NCI-H522 lung was 78.9%; with 786-0 renal, 68%; in the test on COLO 205 colon, 33.4%; in the test on DU-145 prostate, 87.1%; with K-562 leukemia, 2.41% (active); in the test on MALME-3M melanoma, 80.6%. The growth in the test on MDA-MB-231 breast was 79.8%; with RXF 393 renal it was 76.3%; in the test with SF-268 CNS, 78.2%; in the test with SF-295 CNS, 79.3%; in the test with SF-539 CNS it was 76.8%; in the test on UACC-257 melanoma it was 105%. The growth in the test on M14 melanoma is 2.05% (active).
